Screens deposited in PubChem BioAssay by National Center for Advancing Translational Sciences (NCATS).
KB-3-1 tox – KB-3-1 parental cell cytotoxicity; KB-3-1 viability, CellTiter-Glo ATP luminescence, 72 h; Potency, µM (series often up to 46.1 µM), actives largely listed as cytotoxic; hit rate 1.4% among 400,000; AID 1347075; also: nearly all actives have a fitted effect of over 60% in size
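Using CellTiter-Glo luminescence, growth of non-resistant KB-3-1 adenocarcinoma cells is assessed 72 h after pin-tool compound addition at 37 °C. Normalized responses across the concentration series yield fitted curves.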
KB-V1 cytotox – kills drug-selected multidrug resistant KB-V1 cells; Potency, µM (highest dose often 46.1 µM), most hits filed as cytotoxic; KB-V1 MDR cells viability, CellTiter-Glo, 72 h; AID 1347076; hit rate 3.4% among 400,000; also: nearly all actives have a fitted effect of over 60% in size
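KB-V1 MDR subline cells in DMEM (phenol-red free, 10% FBS) exposed to compounds in qHTS concentration series for 72 h at 37 degrees C. Viability read by CellTiter-Glo luminescence; concentration-effect curves fitted after normalization and correction.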
HT1080-NT tox – kills 2HG-producing HT-1080-NT fibrosarcoma cells | hit rate 1.6% among 360,000 | HT-1080-NT fibrosarcoma viability, CellTiter-Glo ATP luminescence, 48 h | Potency, µM (titrated, usually from 46.1 µM), usual class: cytotoxic | AID 686970;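 also: NT is the 2HG producing partner of a matched IDH1 knockdown line; nearly all actives have a fitted effect of over 55% in size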
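750 cells/well, RPMI + 5% FBS; 2 h settle, compound pin-transfer, 48 h at 37 degrees C. CellTiter-Glo 10 min RT, luminescence. Normalized to DMSO and media-only wells.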
SW480 rereplic – induces DNA re-replication in SW480 colon adenocarcinoma cells. SW480 DNA re-replication, Hoechst DNA content imaging, 48 h. Potency, µM (top dose mostly 46.1 µM), most hits filed as activators. hit rate 1.8% among 340,000. AID 624297; also: nearly all actives have a fitted effect of over 55% in size
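SW480 cells exposed to compounds for 48 hr at 37 C, 5% CO2, then Hoechst-stained 40 min. Nuclear DNA content imaged by fluorescence scanning (405 nm excitation, 500-530 nm emission); re-replication scored as increased high-intensity nuclei.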
MCF10A rerep – induces DNA re-replication in MCF 10a normal breast cells; MCF 10A DNA re-replication, Hoechst nuclear intensity, 48 h; Potency, µM (titrated, usually from 46.1 µM), usual class: activators; hit rate 2.9% among 350,000; AID 624296; also: nearly all actives have a fitted effect of over 50% in size
HT1080 IDH1KD tx – HT-1080 IDH1 knockdown cell toxicity (counter line); hit rate 2% among 360,000; Potency, µM (top dose mostly 46.1 µM), actives largely listed as cytotoxic; AID 686971; HT-1080 IDH1 knockdown viability, ATP luminescence, 48 h
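In this qHTS, HT-1080 cells depleted of IDH1 are exposed for 48 h at 37 °C to compound titrations. Toxicity is scored from CellTiter-Glo luminescence, with DMSO as full viability and medium alone as none.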
Large screens that a line does not name were inactive; ! = repeats disagree. This is a sample that favours compounds with a hit; in the whole collection about 8% have one here. Calls follow the shape of the dose curve; as a rule, active = well fitted curve in the direction sought with a large enough effect; inconclusive = small, poorly fitted or top-dose-only effect, or another doubt; inactive = no such curve, though single readings can be large; an effect the other way counts as inactive or inconclusive.

COc1ccc(C(=O)NC2CC(C)(C)Cc3occc32)cc1 (configuration not stated)	none
COC(=O)C1=C(C)N(Cc2ccc(C)cc2)C(=O)/C1=C\c1cc(OC)c(OC)c(OC)c1	KB-V1 cytotox inconclusive, HT1080-NT tox inconclusive, SW480 rereplic inconclusive, MCF10A rerep inconclusive, HT1080 IDH1KD tx 16.4µM
CCn1c(C)nc2cc(C(=O)N/N=C/c3cccc(OC)c3O)ccc21	KB-V1 cytotox inconclusive, SW480 rereplic 1.6µM, MCF10A rerep inconclusive, HT1080 IDH1KD tx inconclusive
CC(C)(c1ccccc1)c1ccc(OCCCNCCO)cc1	KB-3-1 tox inconclusive, KB-V1 cytotox inconclusive, HT1080-NT tox inconclusive, MCF10A rerep inconclusive, HT1080 IDH1KD tx 18µM
CC(=O)Nc1ccc(-c2ccnc3c2CC(C(=O)NCc2cccc(Cl)c2)O3)cc1 (configuration not stated)	KB-3-1 tox 3.26µM, KB-V1 cytotox inconclusive, HT1080-NT tox inconclusive, HT1080 IDH1KD tx 1.64µM (no result: SW480 rereplic, MCF10A rerep)
COc1ccc(-c2sc(NC(C)=O)nc2-c2ccccc2)cc1	KB-3-1 tox inconclusive, KB-V1 cytotox 18.4µM, SW480 rereplic inconclusive, MCF10A rerep inconclusive
Cc1cc(Cl)ccc1OCC(=O)NCCOC(=O)Nc1sc(=S)n(C)c1C	KB-V1 cytotox inconclusive, HT1080 IDH1KD tx inconclusive
COc1ccc(-c2n[nH]c(C)c2-c2cscn2)c(O)c1	none
NC(=O)C1=C[C@H](c2ccc3c(c2)OCO3)C[C@H](OCc2ccc(CO)cc2)O1	none
Cc1cc(C)nc(/N=C(\N)Nc2ccc(-c3ccccc3)cc2)n1	KB-3-1 tox 16.4µM, KB-V1 cytotox 16.4µM, HT1080-NT tox 16.4µM, MCF10A rerep inconclusive, HT1080 IDH1KD tx 16.4µM
Cc1sc2ncn(CC(=O)NCC(=O)N(C)C3CCCCC3)c(=O)c2c1C	KB-V1 cytotox 23µM
Cc1ccc(-c2[nH]n3c(=O)c4c(nc3c2C)CCCC4)cc1	none
CC(c1ccco1)N(C(=O)c1ccccc1NS(=O)(=O)c1ccc(Cl)c([N+](=O)[O-])c1)c1ccccn1 (configuration not stated)	KB-V1 cytotox inconclusive, MCF10A rerep 23µM
CCn1c(SCC(=O)Nc2nc(C)cs2)nnc1-c1ccncc1	none
ONC(=Nc1ccccc1Cl)c1ccccc1Cl	none
CCOc1cc(/C=N/NC(=O)c2cccs2)cc([N+](=O)[O-])c1O	none
O=C(NNC(=O)C(c1ccccc1)c1ccccc1)c1ccccn1	KB-3-1 tox inconclusive, KB-V1 cytotox inconclusive, HT1080-NT tox inconclusive, SW480 rereplic 4.1µM, MCF10A rerep inconclusive, HT1080 IDH1KD tx inconclusive
Cc1nc2ccccc2n1CC(O)COC1CCCCC1 (configuration not stated)	KB-V1 cytotox 16µM
COCCNC(=O)COC(=O)/C=C/c1c(C)nn(Cc2ccc(Cl)cc2Cl)c1Cl	KB-3-1 tox inconclusive, KB-V1 cytotox inconclusive, MCF10A rerep 12.6µM, HT1080 IDH1KD tx inconclusive
CCOC(=O)c1nnn(CC(=O)Nc2ccccc2)c1C(=O)OCC	none
O=C1CSC(=NC2CCCCC2)N1	none
COc1ccc(C(=O)N=c2sc3c(C)ccc(OC)c3n2C)cc1OC	KB-3-1 tox inconclusive, KB-V1 cytotox 18.4µM
CC(C)(C)c1ccc(OCCCNCc2ccccc2)cc1	KB-3-1 tox inconclusive, SW480 rereplic 23µM, MCF10A rerep 23µM
Cc1ccc(-n2cc(CN3CCC(CO)(Cc4cccc(C(F)(F)F)c4)CC3)cn2)cc1	KB-3-1 tox inconclusive, KB-V1 cytotox inconclusive, HT1080-NT tox 23µM, HT1080 IDH1KD tx 18µM
Nc1c(C(=O)NCc2ccco2)c2nc3ccccc3nc2n1CCc1ccccc1F	KB-3-1 tox inconclusive, KB-V1 cytotox inconclusive, SW480 rereplic 5.8µM, MCF10A rerep 2.6µM
Cc1ccc(-c2nc3cccnc3o2)cc1NC(=O)COc1ccc(C(C)(C)C)cc1	KB-3-1 tox inconclusive, KB-V1 cytotox inconclusive, HT1080-NT tox inconclusive, SW480 rereplic inconclusive, MCF10A rerep 18µM, HT1080 IDH1KD tx inconclusive
COc1cc(/C=C/C(=O)OCc2cn3cc(Cl)ccc3n2)ccc1O	KB-3-1 tox inconclusive, KB-V1 cytotox inconclusive, HT1080-NT tox inconclusive, SW480 rereplic inconclusive, MCF10A rerep 10µM, HT1080 IDH1KD tx inconclusive
Cc1ccc(-c2noc(-c3ccccc3C(=O)N3CCOCC3)n2)cc1	none
COC(=O)C1=C[C@@H](C(=O)OC)[C@@H]2C3=C(C(=O)C2(C)C)[C@H](C)n2c(=O)n(-c4ccccc4)c(=O)n2[C@@H]3C1	SW480 rereplic 5.2µM, MCF10A rerep inconclusive
Cc1ccc(Nc2cc(C)nc3c(C)cccc23)cc1	KB-3-1 tox inconclusive, KB-V1 cytotox 8.2µM, HT1080-NT tox inconclusive, HT1080 IDH1KD tx inconclusive
O=C(NCc1ccc2c(c1)OCO2)c1cc([N+](=O)[O-])ccc1N1CCCCC1	KB-3-1 tox 2.1µM, KB-V1 cytotox inconclusive, HT1080-NT tox 7.3µM, SW480 rereplic 5.8µM, MCF10A rerep 2.6µM, HT1080 IDH1KD tx 8.2µM
CCOc1ccc(NC(=S)NC(C)CCc2ccccc2)cc1 (configuration not stated)	none
O=S(=O)(c1ccc(F)cc1)N(CCO)CC(O)Cn1c2ccccc2c2ccccc21 (configuration not stated)	KB-V1 cytotox 23.1µM, HT1080-NT tox inconclusive, HT1080 IDH1KD tx 17.8µM
Cc1ccc(C(=O)N/C(=C/c2ccco2)C(=O)Nc2cccc(C(=O)O)c2)cc1	KB-V1 cytotox inconclusive
CN(C)C(=O)c1ccc(NC(=O)COC(=O)CC23CC4CC(CC(Br)(C4)C2)C3)cc1	none
CN(C)Cc1cc(C(F)(F)F)ccc1C(O)(c1ccccc1)c1ccccc1	KB-3-1 tox inconclusive, KB-V1 cytotox 20.6µM, SW480 rereplic inconclusive
COc1ccc(NC(=O)COC(=O)c2ccc(S(=O)(=O)N3CCCCC3)cc2)c(OC)c1	none (no result: SW480 rereplic, MCF10A rerep)
CC1CCN(S(=O)(=O)c2ccc3c(c2)N(CC(=O)N(C)Cc2ccco2)C(=O)CO3)CC1	MCF10A rerep inconclusive
Cn1cccc1C(=O)N1CCN(c2cccc(C(F)(F)F)c2)CC1	KB-V1 cytotox 15µM
CC(=O)c1ccc(N2CCN(c3ncnc4onc(C)c34)CC2)cc1	KB-3-1 tox 21µM, KB-V1 cytotox inconclusive (no result: HT1080-NT tox, SW480 rereplic, MCF10A rerep, HT1080 IDH1KD tx)
COc1ccc(-c2oc3ncn4nc(COc5ccccc5)nc4c3c2-c2ccc(OC)cc2)cc1	none
Cc1ccnc(NS(=O)(=O)c2ccc(NC(=O)c3cncc(Br)c3)cc2)n1	none
CCOC(=O)Cn1nc(Cc2ccccc2)c2ccccc2c1=O	none
